Where “and” joins values, the source holds several entries; their conditions need not be identical. Equal values may be shown once. A number with no mark means an inactive call. Records with an inconclusive call do not appear. Where a call stands in place of a potency, no number is given. Calls of active or inactive are those of the source. Unless noted, calls follow the shape of the dose curve; as a rule, active = well fitted curve in the direction sought with a large enough effect in the repeat runs; inconclusive = weak or mixed curves; inactive = no such curve, though single readings can be large; an effect the other way counts as inactive or inconclusive.
Tests used:
[1] = Caspase-3/7 induction in HepG2 cells by small molecules, qHTS assay (AID 1346978); also: nearly all actives have a fitted effect of over 15% in size
Procedure, shortened: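 Wild-type HepG2 cells (2,000/well) were settled 5 h at 37 C, 5% CO2, then exposed to compounds in DMSO for 17 h. Caspase-3/7 activity was read by luminescence 30 min after adding Caspase-Glo 3/7 reagent at room temperature.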

[2] = Caspase-3/7 induction in CHO-K1 cells by small molecules, qHTS cell viability counter screen (AID 1346979); also: nearly all actives have a fitted effect of over 35% in size; also: potency is read from the fitted curve at half-maximal effect
Procedure, shortened: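 Viability readout by fluorescence (CellTiter-Fluor) on wild-type CHO-K1 cells exposed for 16hr at 37C and 5% CO2 to compounds delivered in DMSO; reagent incubated 1hr before reading.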

[3] = Caspase-3/7 induction in CHO-K1 cells by small molecules, qHTS assay (AID 1346980); also: nearly all actives have a fitted effect of over 15% in size
Procedure, shortened: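 Wild-type cells were seeded at 1,500 per well and settled 5 hr at 37 C, 5% CO2, then exposed to DMSO-dissolved compounds for 17 hr. Caspase-Glo 3/7 reagent was added, and luminescence was read after 30min at room temperature.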

[4] = Caspase-3/7 induction in HepG2 cells by small molecules, qHTS cell viability counter screen (AID 1346981); also: nearly all actives have a fitted effect of over 30% in size; also: potency is read from the fitted curve at half-maximal effect
Procedure, shortened: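 Wild-type HepG2 cells, 2,000/well, settled 5 hr at 37 C, 5% CO2 before compound addition. Viability read by CellTiter-Fluor fluorescence, reagent added after 16 hr compound exposure, then 1 hr at 37C, in the same wells as the caspase read.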

[5] = biological target: Nuclear receptor subfamily 1 group I member 2 (Homo sapiens) (UniProt O75469); assay: Human pregnane X receptor (PXR) small molecule agonists, qHTS assay (AID 1346982); also: nearly all actives have a fitted effect of over 35% in size; also: potency is read from the fitted curve at half-maximal effect
Nuclear receptor subfamily 1 group I member 2 (Homo sapiens), sequence (O75469 whole entry, looked up): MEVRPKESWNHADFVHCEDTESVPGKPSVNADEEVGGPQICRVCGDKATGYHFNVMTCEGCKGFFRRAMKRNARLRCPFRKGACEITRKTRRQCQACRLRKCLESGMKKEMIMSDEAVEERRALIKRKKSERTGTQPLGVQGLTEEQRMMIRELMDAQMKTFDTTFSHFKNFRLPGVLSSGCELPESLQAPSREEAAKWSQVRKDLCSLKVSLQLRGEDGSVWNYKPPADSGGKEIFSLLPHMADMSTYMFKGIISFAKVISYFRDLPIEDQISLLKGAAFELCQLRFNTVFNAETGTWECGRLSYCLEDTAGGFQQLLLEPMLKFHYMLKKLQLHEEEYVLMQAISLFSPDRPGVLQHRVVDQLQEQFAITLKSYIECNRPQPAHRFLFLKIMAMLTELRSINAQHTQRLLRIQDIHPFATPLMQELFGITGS
Procedure, shortened: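 PXR-Luc HepG2 reporter cells (CYP3A4-driven luciferase) in 5% charcoal-stripped FBS medium, plated 5 h before compound addition, then treated 24 h at 37C. Luciferase read by ONE-Glo luminescence after 30 min at room temperature.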

[6] = biological target: Nuclear receptor subfamily 1 group I member 2 (Rattus norvegicus) (UniProt Q9R1A7); assay: Rat pregnane X receptor (rPXR) activation by small molecules, qHTS assay (AID 1346983); settings: rPXR luciferase reporter cells, One-Glo luminescence, 24 h; hits give high values; also: nearly all actives have a fitted effect of over 20% in size
Procedure, shortened: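 Cell-based rPXR luciferase reporter assay, 2,000 cells per well, rested 5hr at 37 C before compound addition in DMSO, then 24 hr at 37 C. One-Glo reagent was added and luminescence read after 30 min at room temperature.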

[7] = biological target: Nuclear receptor subfamily 1 group I member 2 (Homo sapiens) (UniProt O75469); assay: CYP3A4 induction through human pregnane X receptor (PXR) by small molecules, qHTS assay (AID 1346984); also: nearly all actives have a fitted effect of over 40% in size
Procedure, shortened: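 DPX-2 HepG2 cells carrying a PXR response element and CYP3A4-promoter luciferase construct, treated with compounds 24 hr at 37C. Then P450-Glo CYP3A4 Luciferin-IPA substrate (3uM final) for 3 hr at 37C, One-Glo added, luminescence read.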

[8] = biological target: Nuclear receptor subfamily 1 group I member 2 (Homo sapiens) (UniProt O75469); assay: Human pregnane X receptor (PXR) activation by small molecules, qHTS assay (AID 1346985); also: nearly all actives have a fitted effect of over 40% in size
Procedure, shortened: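 DPX-2 cells (HepG2 co-transfected with a PXR response element and a CYP3A4-promoter luciferase construct) were seeded at 2,000 per well, rested 5 hr at 37C, then exposed to DMSO-dissolved compounds for 24 hr. Activation was read as luciferase luminescence.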

[9] = biological target: Acetylcholinesterase (Homo sapiens) (UniProt P22303); assay: Acetylcholinesterase (AChE) small molecule antagonists: colormetric cell-based qHTS assay (AID 1347395; calls by dose curve; also: nearly all actives have a fitted effect of over 30% in size)
Acetylcholinesterase (Homo sapiens), sequence (P22303 whole entry, looked up): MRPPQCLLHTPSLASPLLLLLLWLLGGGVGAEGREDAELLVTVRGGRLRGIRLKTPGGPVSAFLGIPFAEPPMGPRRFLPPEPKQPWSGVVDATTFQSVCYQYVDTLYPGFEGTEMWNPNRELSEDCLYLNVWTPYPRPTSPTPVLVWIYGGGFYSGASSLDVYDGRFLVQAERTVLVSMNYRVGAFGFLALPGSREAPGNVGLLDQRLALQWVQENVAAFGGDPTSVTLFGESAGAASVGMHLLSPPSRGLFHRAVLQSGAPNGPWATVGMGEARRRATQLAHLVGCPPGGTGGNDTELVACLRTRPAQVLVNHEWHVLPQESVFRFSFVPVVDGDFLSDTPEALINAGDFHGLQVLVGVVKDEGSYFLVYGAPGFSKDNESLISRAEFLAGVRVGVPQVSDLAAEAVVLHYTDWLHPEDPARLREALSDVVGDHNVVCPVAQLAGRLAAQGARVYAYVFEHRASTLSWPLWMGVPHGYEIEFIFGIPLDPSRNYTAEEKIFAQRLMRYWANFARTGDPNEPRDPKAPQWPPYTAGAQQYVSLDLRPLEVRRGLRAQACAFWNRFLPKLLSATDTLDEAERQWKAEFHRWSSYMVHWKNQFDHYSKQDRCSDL
Procedure, shortened: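 Homogeneous whole-cell format. SH-SY5Y cells seeded overnight, dosed with compound (30 min, 37 C, 5% CO2), then given DTNB/acetylthiocholine cocktail for 90 min at 37 C; colorimetric signal.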

[10] = biological target: Acetylcholinesterase (Homo sapiens) (UniProt P22303); assay: Acetylcholinesterase (AChE) small molecule antagonists: enzyme-based qHTS assay (AID 1347397; calls by dose curve; also: nearly all actives have a fitted effect of over 55% in size); settings: Potency: AChE enzyme activity inhibition; outcome: AChE enzyme activity inhibition
Procedure, shortened: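 Recombinant human AChE, dispensed at 50 mU/mL, was preincubated with Tox21 10K compounds or DMSO vehicle for 30 min at room temperature. DTNB plus acetylthiocholine was then added, and thiocholine was measured colorimetrically after a further 10 min.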

[11] = biological target: Acetylcholinesterase (Homo sapiens) (UniProt P22303); assay: Acetylcholinesterase (AChE) small molecule antagonists: fluorescence cell-based qHTS assay (AID 1347398; calls by dose curve; also: nearly all actives have a fitted effect of over 50% in size); settings: Potency: AChE activity; outcome: AChE activity
Procedure, shortened: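 Human SH-SY5Y cells were plated overnight at 37 C, exposed to compound for 30 min at 37 C, 5% CO2, then given acetylthiocholine plus Thiolite Green for 40 min at room temperature; thiocholine fluorescence (Ex/Em 490/520 nm) reports endogenous AChE activity.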

[12] = biological target: Acetylcholinesterase (Homo sapiens) (UniProt P22303); assay: Acetylcholinesterase (AChE) small molecule antagonists: enzyme-based qHTS assay with human liver microsomes (AID 1347399; calls by dose curve; also: nearly all actives have a fitted effect of over 60% in size); settings: Potency: qHTS inhibition; outcome: qHTS inhibition
Procedure, shortened: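 Recombinant human AChE (50 mU/mL in the enzyme mix) and human liver microsomes (0.25 mg/mL final) were preincubated with compound and NADPH (0.25 mg/mL final) for 30 min at 37 C. Acetylthiocholine/DTNB was then added; thiocholine was read colorimetrically after 10 min at room temperature.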

[13] = biological target: Cytochrome P450 2C9 (Homo sapiens) (UniProt P11712); assay: Cytochrome P450 Family 2 Subfamily C Member 9 (CYP2C9) small molecule antagonists: luciferase reporter qHTS assay (AID 1671198); also: nearly all actives have a fitted effect of over 50% in size; also: potency is read from the fitted curve at half-maximal effect
Cytochrome P450 2C9 (Homo sapiens), sequence (P11712 whole entry, looked up): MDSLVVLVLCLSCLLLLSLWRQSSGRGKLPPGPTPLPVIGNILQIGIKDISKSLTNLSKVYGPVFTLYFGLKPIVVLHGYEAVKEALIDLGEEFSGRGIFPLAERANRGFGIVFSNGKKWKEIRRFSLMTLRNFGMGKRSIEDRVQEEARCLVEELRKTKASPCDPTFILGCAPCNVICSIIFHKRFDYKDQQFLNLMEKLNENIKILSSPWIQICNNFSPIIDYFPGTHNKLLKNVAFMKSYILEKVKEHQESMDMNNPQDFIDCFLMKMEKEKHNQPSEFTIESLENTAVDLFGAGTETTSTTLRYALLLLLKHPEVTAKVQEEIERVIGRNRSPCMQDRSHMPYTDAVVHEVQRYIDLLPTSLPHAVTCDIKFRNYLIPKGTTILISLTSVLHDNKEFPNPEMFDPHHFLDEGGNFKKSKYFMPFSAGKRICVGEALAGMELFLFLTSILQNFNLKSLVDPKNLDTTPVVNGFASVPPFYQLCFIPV
Procedure, shortened: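 CYP2C9 activity was measured with a P450-Glo proluciferin substrate. Enzyme–substrate mix was held with compound for 10 min at room temperature, then NADPH regeneration solution was added for 1 h at 37C. Luciferin product was read as luminescence.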

[14] = biological target: Cytochrome P450 1A2 (Homo sapiens) (UniProt P05177); assay: Cytochrome P450 Family 1 Subfamily A Member 2 (CYP1A2) small molecule antagonists: luciferase reporter qHTS assay (AID 1671199); also: nearly all actives have a fitted effect of over 50% in size; also: potency is read from the fitted curve at half-maximal effect
Cytochrome P450 1A2 (Homo sapiens), sequence (P05177 whole entry, looked up): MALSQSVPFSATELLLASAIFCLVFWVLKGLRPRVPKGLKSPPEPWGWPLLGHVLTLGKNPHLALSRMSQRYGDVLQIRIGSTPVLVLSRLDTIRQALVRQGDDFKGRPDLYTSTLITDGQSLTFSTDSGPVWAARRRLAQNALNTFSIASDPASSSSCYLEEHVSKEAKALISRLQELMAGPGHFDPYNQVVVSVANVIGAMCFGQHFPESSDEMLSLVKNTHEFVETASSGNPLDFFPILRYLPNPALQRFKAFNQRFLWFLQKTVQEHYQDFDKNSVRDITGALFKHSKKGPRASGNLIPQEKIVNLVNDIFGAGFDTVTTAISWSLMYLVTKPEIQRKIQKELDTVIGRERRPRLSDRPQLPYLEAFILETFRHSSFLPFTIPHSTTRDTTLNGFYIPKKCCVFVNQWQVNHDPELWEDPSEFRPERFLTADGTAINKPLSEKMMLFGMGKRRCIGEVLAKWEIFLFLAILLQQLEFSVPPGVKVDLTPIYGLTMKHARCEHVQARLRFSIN
Procedure, shortened: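 P450-Glo CYP1A2 enzyme–proluciferin substrate mix with compound 10 min at room temperature, then NADPH regeneration 1 h at room temperature. Luciferin detection reagent added, luminescence read after 20 min; furafylline positive control.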

[15] = biological target: Voltage-gated inwardly rectifying potassium channel KCNH2 (Homo sapiens) (UniProt Q12809); assay: Human Ether-a-go-go-Related Gene (hERG) channel small molecule antagonists: fluorescence cell-based qHTS assay (AID 1671200);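 also: hERG-expressing U2OS cells given a thallium stimulus after FluxOR II dye loading; series mostly up to about 77 µM; nearly all actives have a fitted effect of over 50% in size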
Voltage-gated inwardly rectifying potassium channel KCNH2 (Homo sapiens), sequence (Q12809 whole entry, looked up): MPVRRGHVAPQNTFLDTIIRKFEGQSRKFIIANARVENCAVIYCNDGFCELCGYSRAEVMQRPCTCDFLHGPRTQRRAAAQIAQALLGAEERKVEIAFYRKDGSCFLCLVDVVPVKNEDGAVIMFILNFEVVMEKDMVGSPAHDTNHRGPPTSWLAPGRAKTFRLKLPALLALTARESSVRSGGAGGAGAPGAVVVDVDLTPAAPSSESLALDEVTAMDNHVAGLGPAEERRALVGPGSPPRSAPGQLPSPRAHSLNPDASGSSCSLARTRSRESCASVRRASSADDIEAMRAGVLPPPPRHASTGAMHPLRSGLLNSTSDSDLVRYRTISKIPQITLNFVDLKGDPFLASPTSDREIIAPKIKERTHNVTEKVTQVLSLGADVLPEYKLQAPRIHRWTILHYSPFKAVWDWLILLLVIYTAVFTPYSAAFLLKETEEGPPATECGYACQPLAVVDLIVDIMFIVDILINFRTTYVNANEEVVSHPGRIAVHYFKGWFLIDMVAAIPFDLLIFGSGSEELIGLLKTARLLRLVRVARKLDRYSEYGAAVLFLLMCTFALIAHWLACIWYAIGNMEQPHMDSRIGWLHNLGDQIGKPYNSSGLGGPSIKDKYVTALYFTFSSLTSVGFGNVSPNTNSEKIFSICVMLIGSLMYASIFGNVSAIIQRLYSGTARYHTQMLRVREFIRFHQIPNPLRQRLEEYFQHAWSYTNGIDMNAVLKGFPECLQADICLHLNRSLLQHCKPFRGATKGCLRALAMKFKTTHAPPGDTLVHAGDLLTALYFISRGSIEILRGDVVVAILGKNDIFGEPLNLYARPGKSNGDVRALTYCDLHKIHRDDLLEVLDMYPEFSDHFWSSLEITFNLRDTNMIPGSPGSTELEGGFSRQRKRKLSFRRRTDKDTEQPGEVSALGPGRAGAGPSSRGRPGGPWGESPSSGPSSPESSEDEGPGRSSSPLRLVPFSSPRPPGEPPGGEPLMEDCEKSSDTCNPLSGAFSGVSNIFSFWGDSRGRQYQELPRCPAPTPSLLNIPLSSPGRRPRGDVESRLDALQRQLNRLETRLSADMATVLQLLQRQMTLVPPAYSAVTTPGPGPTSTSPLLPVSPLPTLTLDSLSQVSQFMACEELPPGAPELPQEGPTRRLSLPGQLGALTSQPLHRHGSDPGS
Procedure, shortened: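 Thallium served as the potassium surrogate; its influx into dye-loaded U2OS cells carrying the channel was measured by fluorescence over 2 min.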

[16] = biological target: Cytochrome P450 3A4 (Homo sapiens) (UniProt P08684); assay: Cytochrome P450 Family 3 Subfamily A Member 4 (CYP3A4) small molecule antagonists: luciferase reporter qHTS assay (AID 1671201)
Cytochrome P450 3A4 (Homo sapiens), sequence (P08684 whole entry, looked up): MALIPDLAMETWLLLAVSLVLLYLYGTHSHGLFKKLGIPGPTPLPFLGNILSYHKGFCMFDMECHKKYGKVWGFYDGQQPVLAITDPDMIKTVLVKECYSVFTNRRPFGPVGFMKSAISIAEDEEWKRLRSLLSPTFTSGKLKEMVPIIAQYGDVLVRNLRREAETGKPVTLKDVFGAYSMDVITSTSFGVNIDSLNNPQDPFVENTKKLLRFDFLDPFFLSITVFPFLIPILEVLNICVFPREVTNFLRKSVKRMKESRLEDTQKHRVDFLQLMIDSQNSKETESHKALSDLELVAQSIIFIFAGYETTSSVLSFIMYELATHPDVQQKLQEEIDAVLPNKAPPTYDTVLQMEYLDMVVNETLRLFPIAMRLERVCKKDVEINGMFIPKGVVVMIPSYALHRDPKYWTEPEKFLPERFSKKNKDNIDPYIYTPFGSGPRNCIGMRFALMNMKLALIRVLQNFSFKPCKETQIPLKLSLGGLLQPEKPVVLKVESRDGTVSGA
Procedure, shortened: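 Relative luminescence units after 20 min with luciferin detection reagent served as read-out. Beforehand, CYP3A4 turned over a proluciferin substrate for 1 h at room temperature with NADPH regeneration, following 10 min compound preincubation.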

[17] = biological target: Cytochrome P450 2D6 (Homo sapiens) (UniProt P10635); assay: Cytochrome P450 Family 2 Subfamily D Member 6 (CYP2D6) small molecule antagonists: luciferase reporter qHTS assay (AID 1671196); also: nearly all actives have a fitted effect of over 50% in size; also: potency is read from the fitted curve at half-maximal effect
Cytochrome P450 2D6 (Homo sapiens), sequence (P10635 whole entry, looked up): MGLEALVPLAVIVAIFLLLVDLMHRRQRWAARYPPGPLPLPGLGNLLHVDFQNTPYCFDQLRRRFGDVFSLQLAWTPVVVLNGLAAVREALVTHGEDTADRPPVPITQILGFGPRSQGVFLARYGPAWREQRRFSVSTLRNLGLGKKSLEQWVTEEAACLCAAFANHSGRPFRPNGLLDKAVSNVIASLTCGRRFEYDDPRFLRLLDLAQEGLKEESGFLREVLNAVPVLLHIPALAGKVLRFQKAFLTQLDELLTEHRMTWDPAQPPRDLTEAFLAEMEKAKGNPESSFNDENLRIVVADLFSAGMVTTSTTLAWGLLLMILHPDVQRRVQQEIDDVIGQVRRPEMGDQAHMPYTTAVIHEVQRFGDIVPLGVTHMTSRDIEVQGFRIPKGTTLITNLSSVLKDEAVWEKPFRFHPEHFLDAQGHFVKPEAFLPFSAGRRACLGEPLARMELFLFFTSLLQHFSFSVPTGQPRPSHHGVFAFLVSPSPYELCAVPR
Procedure, shortened: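 Cell-free P450-Glo system: CYP2D6 with proluciferin substrate was pre-incubated with compound for 10 min, then reacted with NADPH regeneration for 1 h at room temperature. Luciferin product was detected after 20 min, and data were reported as relative luminescence units.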

[18] = biological target: Cytochrome P450 2C19 (Homo sapiens) (UniProt P33261); assay: Cytochrome P450 Family 2 Subfamily C Member 19 (CYP2C19) small molecule antagonists: luciferase reporter qHTS assay (AID 1671197); also: nearly all actives have a fitted effect of over 65% in size; also: potency is read from the fitted curve at half-maximal effect
Cytochrome P450 2C19 (Homo sapiens), sequence (P33261 whole entry, looked up): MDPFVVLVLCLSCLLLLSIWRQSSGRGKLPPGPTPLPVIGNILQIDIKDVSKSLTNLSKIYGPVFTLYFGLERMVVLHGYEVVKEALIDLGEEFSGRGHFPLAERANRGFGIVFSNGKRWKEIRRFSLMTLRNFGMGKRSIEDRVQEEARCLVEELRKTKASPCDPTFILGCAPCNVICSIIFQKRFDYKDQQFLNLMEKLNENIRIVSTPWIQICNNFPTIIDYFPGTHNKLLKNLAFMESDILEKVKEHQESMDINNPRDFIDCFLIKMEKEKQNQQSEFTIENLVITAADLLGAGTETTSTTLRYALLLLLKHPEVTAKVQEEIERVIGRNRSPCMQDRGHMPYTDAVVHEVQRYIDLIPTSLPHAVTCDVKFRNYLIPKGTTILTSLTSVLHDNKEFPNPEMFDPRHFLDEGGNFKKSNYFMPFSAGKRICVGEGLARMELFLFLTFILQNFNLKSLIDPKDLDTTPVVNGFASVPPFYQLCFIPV
Procedure, shortened: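 Luminescent readout of CYP2C19 activity: luciferin product detected 20 min after adding detection reagent. Before that, compound and enzyme-substrate mix preincubated 10 min at room temperature; NADPH-regenerating system started a 1 h, 37C reaction. Ketoconazole as positive control.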

[19] = Human pregnane X receptor (PXR) small molecule agonists, qHTS cell viability counter screen (AID 1346977); also: nearly all actives have a fitted effect of over 50% in size; also: potency is read from the fitted curve at half-maximal effect
Procedure, shortened: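 Viability counter screen: CellTiter-Fluor signal in PXR-Luc HepG2 cells, 24hr compound exposure, 37C, 5% CO2.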

Structure (SMILES)	Potency [1]	Potency [2]	Potency [3]	Potency [4]	Potency [5]	max activation [6] [%]	outcome [7]	Potency [8]	Potency [9]	Potency [10]	Potency [11]	Potency [12]	Potency [13]	Potency [14]	Potency [15]	Potency [16]	Potency [17]	Potency [18]	Potency [19]
FC(F)OC(F)(F)C(F)Cl (stereo not given)	inactive	inactive	inactive	inactive	inactive	-2.15	inactive	inactive	inactive	inactive	inactive	inactive	inactive	35.6 µM (active)	inactive	inactive	–	–	–
COc1cc(C[C@@H](C)N)c(OC)cc1Br	inactive	inactive	inactive	inactive	inactive	–	–	–	inactive	inactive	inactive	inactive	inactive	36.5 µM (active)	inactive	inactive	11.6 µM (active)	inactive	–
CN(C)c1ccc(N=O)cc1	–	7.72 µM (active) and 8.63 µM (active)	inactive	54.6 µM (active) and 61.1 µM (active)	–	–	–	–	inactive	inactive	inactive	inactive	35.7 µM (active) and 39.9 µM (active)	35.7 µM (active) and 39.9 µM (active)	inactive	–	–	5.66 µM (active) and 8.94 µM (active)	44.7 µM (active) and 27.3 µM (active)
Cc1cnc(C2=NC(C)(C(C)C)C(=O)N2)c(C(=O)O)c1 (stereo not given)	inactive	inactive	inactive	inactive	inactive	–	–	–	inactive	inactive	inactive	inactive	inactive	–	inactive	inactive	inactive	–	–
O=C(N[C@H]1CN2CCC1CC2)c1ccc2c(c1)OCCO2	–	inactive	inactive	inactive	inactive	–	–	–	–	inactive	–	inactive	inactive	inactive	inactive	inactive	–	inactive	inactive
CCOC(C(=O)OCCN(C)C)(c1ccccc1)c1ccccc1	inactive	inactive	inactive	inactive	13.3 µM (active)	–	–	–	inactive	inactive	inactive	inactive	11 µM (active)	inactive	inactive	–	2.75 µM (active)	8.71 µM (active)	–
CN1CC[C@]23c4c5ccc(O)c4O[C@H]2[C@@H](O)C=C[C@H]3[C@H]1C5	–	inactive	inactive	inactive	–	–	–	–	–	inactive	–	–	–	–	–	–	–	–	inactive
SCc1ccccc1	inactive	inactive	inactive	inactive	inactive	–	–	–	inactive	inactive	inactive	inactive	36.6 µM (active)	32.6 µM (active)	–	inactive	inactive	7.31 µM (active)	–
CC(Cl)C(=O)O (stereo not given)	–	inactive	inactive	inactive	inactive	–	–	–	inactive	inactive	inactive	inactive	inactive	inactive	inactive	inactive	–	inactive	inactive

— PubChem BioAssay (Tox21)
